Experimental data published in article PMC4336329 (PLoS ONE, 2015).
The whole screen tested about 310,000 compounds, of which about 14,000 (4.5%) showed an effect of 50% or more. The effect is printed as a negative number. The sample as a whole holds a higher share of strong results than the screen did.

Each compound was assayed against human ether-à-go-go-related gene (hERG) potassium channel (human, UniProt Q12809) (assay: primary screen, population patch clamp on CHO cells stably expressing hERG; higher = less effect of the substance).
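Further: peak tail current of the secondary pulse compared with the same well before compound.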

human ether-à-go-go-related gene (hERG) potassium channel, sequence (Q12809 whole entry, looked up): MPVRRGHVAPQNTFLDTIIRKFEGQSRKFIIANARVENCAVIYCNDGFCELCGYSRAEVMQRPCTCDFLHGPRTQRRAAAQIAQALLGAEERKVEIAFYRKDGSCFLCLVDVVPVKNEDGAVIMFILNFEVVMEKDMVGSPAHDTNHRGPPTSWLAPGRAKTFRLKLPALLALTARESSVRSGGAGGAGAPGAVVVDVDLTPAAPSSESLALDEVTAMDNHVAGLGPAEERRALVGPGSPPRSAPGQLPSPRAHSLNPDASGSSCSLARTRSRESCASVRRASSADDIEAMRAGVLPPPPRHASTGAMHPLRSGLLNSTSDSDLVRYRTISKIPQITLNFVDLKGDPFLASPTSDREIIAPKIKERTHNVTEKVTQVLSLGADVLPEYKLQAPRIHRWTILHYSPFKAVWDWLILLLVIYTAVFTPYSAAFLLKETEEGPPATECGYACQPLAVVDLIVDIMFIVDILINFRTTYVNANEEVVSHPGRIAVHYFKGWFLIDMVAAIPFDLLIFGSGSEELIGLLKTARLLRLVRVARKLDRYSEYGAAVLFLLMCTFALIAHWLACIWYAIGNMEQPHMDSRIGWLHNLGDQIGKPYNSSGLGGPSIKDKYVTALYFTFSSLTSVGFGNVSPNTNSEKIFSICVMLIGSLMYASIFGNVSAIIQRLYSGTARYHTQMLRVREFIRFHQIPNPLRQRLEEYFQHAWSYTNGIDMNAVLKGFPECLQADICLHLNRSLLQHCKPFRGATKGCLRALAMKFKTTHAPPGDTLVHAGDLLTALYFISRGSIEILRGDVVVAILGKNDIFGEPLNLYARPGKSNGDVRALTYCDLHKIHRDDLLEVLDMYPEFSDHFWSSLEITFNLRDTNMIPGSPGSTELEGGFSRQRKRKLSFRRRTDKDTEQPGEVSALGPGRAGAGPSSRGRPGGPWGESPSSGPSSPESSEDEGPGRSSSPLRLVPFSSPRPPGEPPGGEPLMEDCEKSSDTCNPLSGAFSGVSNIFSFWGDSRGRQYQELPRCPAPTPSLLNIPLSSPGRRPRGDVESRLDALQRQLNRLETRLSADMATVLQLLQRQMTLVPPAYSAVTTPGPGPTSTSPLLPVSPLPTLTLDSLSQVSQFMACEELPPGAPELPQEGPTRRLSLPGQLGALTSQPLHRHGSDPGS

Structure (SMILES) | hERG current change (%, negative = inhibition) at 10uM [%]
Cc1cc(C)c2sc(N(CCCN(C)C)C(=O)c3ccc(S(=O)(=O)N4CCCc5ccccc54)cc3)nc2c1.Cl | 0.702
Cc1ccc(C)c(CSc2ncccc2C(=O)O)c1 | 6.29
CCn1c(SCC(=O)Nc2oc(-c3ccccc3)c(-c3ccccc3)c2C#N)nnc1-c1ccco1 | -30.8
COc1cccc(CN2CC(C(=O)NCCSc3nnnn3C)CCC2=O)c1 (stereo not drawn) | 18
CCN(CC)CCCOc1ccc(Cl)c(Cl)c1 | -60.5
CC(=O)Nc1ccc(C(=O)N/N=C/c2ccncc2)cc1 | 0.536
COc1ccc(-c2cc(C(=O)N(C)Cc3cccc(OC)c3OC)c3ccccc3n2)cc1OC | -28.8
CCOC(=O)C1CCN(CC(C)(C)NS(=O)(=O)c2ccc(Cl)cc2)CC1 | -1.75
O=C(CN1C(=O)NC2(CCCCCC2)C1=O)N1CCN(c2ccccc2)CC1 | -2.9
Cc1cc(C)cc(C(=O)NC(CC(N)=O)c2ccc(NC3CCCC3)c([N+](=O)[O-])c2)c1 (stereo not drawn) | 13.2
CCCn1nc(C(=O)NCC2COc3ccccc3O2)c2ccccc2c1=O (stereo not drawn) | -36.2
COc1ccc(C(=O)C2CCCN(Cc3c(C)[nH]c4ccccc34)C2)c(OC)c1 (stereo not drawn) | -70.1
CN1CCN(Cc2cc(=O)oc3ccc(Cl)cc23)CC1 | -16.7
CC(C)(C)c1ccc(C(=O)Nc2ccc(O)c3c(=O)cc(-c4cccc(Cl)c4)oc23)cc1 | 17.7
N#CCSc1nc(-c2ccccc2)nc2ccccc12 | 7.83
CCN(CC)CCCn1c(=S)[nH]c2cc(C(=O)OC)ccc2c1=O | -33
O=C(c1ccc2c(c1)OCO2)C1CCCN(Cc2ccccc2OC(F)F)C1 (stereo not drawn) | -58.8
Cc1c(-c2cccc(Cl)c2)nc2ccccc2c1C(=O)NC1CC1 | -60.6
NC(=S)N/N=C1\CC(n2nnn(-c3cccc(Cl)c3)c2=S)C2COC1O2 (stereo not drawn) | -26.8
COc1ccc(CNS(=O)(=O)c2cc(-c3cc(C)no3)ccc2OC)cc1OC | 2.57
COc1ccc(CCNC(=S)NC2CCN(Cc3ccccc3)CC2)cc1 | -36.9
Clc1ccccc1CN1CCN(c2cccc3[nH]ccc23)CC1 | 3.09
CC1(C)CNc2cc([N+](=O)[O-])ccc2S1 | 6.88

Structure (SMILES) | hERG current change (%, negative = inhibition) at 10uM [%]
Cc1ccc(CN2CCCC(C(=O)c3ccc4c(c3)OCO4)C2)cc1C (stereo not drawn) | -64.6
c1ccc2c(CN3CCCCCCC3)c[nH]c2c1 | -22.4
COc1ccc(C(=O)Nc2ccc(Cl)cc2F)cc1S(=O)(=O)N1CCCC1 | -48.1
CCOC(=O)c1ccc(NC(=O)c2nc[nH]c2C(=O)NCC(=O)OC(C)(C)C)cc1 | 19.5
COc1cccc(-c2ccc(NC(=O)C3CCCN(Cc4cnn(C)c4C)C3)cc2)c1 (stereo not drawn) | 0.939
Cc1ccc(C2=NN(CC(=O)NCc3ccccn3)C(=O)CC2)cc1 | -11.6
O=C(CN1CCN(S(=O)(=O)c2ccc(Br)cc2)CC1)N/N=C/c1cccs1 | -58.4
NC1=NC[C@H](Cc2ccccc2)N1CCCCC1CCCCC1 | -25.9
O=C(NCc1ccc(F)cc1)c1c2c(nc3ccccc13)CCN(Cc1ccccc1)C2 | -22.2
COc1ccccc1N1CCN(c2cnccn2)CC1 | -2.25
O=C(Oc1ccc(F)cc1)c1cccnc1 | 17.1
C/C(N)=C(/C#N)C(=O)COC(=O)c1cccc2ccccc12 | -8.17
CC(C)(C)c1ccc(NC(=O)CN2C(=O)NC(C)(C3CC3)C2=O)cc1 (stereo not drawn) | -25.5
COc1ccc(CCn2c(=O)[nH]c3cc(C(=O)NCCN4CCOCC4)ccc3c2=O)cc1OC | 0.353
CCOC(=O)CC1COCCN1C(=O)c1ccc2oc(Cc3ccccc3)nc2c1 (stereo not drawn) | 1.91
N/C(=N\OC(=O)CCC1CCCCC1)c1ccc([N+](=O)[O-])cc1 | -8.1
O=[N+]([O-])c1ccc(Cc2nnc(-c3ccccc3Cl)o2)cc1 | -15.5
Cc1ccc(Cl)cc1NC(=O)CN1CCN(S(=O)(=O)N2CCC(C)CC2)CC1 | -41.3
COc1cc(C2=NOC(C(=O)NC3CCCCC3)C2)cc(OC)c1OC (stereo not drawn) | -8.08
CS(=O)(=O)O.c1ccc(-c2ccc3c(c2)c2c4n3CCN=C4CCC2)cc1 | -61.5
Cc1ccc(C(=O)N/C(=C/c2cccs2)C(=O)N2CCCCC2)cc1 | -35.4
COc1cc(O)c(C(CCN2CCCC(C)C2)c2cc(OC)c(OC)c(OC)c2)c(OC)c1 (stereo not drawn) | 5.07
CCCCc1ccc(NC(=O)NCc2cccnc2)cc1 | -41.4

Structure (SMILES) | hERG current change (%, negative = inhibition) at 10uM [%]
O=[N+]([O-])c1ccccc1/C=N/NC1=NS(=O)(=O)c2ccccc21 | -1.94
Cl.c1ccc(COc2ccccc2CNCc2cccnc2)cc1 | -8.89
COc1cc(CN(C)CCc2ccccn2)cc(OC)c1OC.O=C(O)C(=O)O | -11.6
C=CCn1c(SCC(=O)Nc2ccc3c(c2)OCO3)nnc1-c1ccccc1 | -34.7
CCS(=O)(=O)c1ccc2oc(Nc3cccc(OC)c3)nc2c1 | 9.78
COc1ccc(NC(=S)NCCN2CCC(C)CC2)cc1 | -46
O=C(NCCc1ccccc1)c1ccccc1SCC(=O)N1CCCC1 | -51.3
Cc1ccc(-n2c(/C=C/c3ccc4c(c3)OCO4)nc3ccccc3c2=O)cc1 | -50.4
CCc1nc(SCC(=O)Nc2nnc(CC)s2)c2c(=O)n(C)c(=O)n(C)c2n1 | 4.23
Cc1cc(C(=O)N/N=C/c2cccc([N+](=O)[O-])c2)c(C)n1-c1ccccc1 | 8.8
COc1ccc(CN2CCCC(C(=O)N3CCCC3)C2)c(OC)c1.O=C(O)C(=O)O (stereo not drawn) | -9.41
CCOc1ccc(NC(=O)CSc2ccc3nnc(-c4cccnc4)n3n2)cc1 | -54.7
COc1ccc(NC(=O)CN2CCC(C(N)=O)(N3CCCCC3)CC2)cc1 | 0.362
COc1cc2c(cc1OC)C(C1C(=O)CCCC1=O)N(C(=O)CCl)CC2 (stereo not drawn) | 14.1
COc1ccc(-n2c(=O)[nH]cc(C(=O)Nc3ccc4c(c3)OCCO4)c2=O)cc1OC | 6.18
CC(C)(C)C1CCC(C(=O)Nc2nccs2)CC1 (stereo not drawn) | 9.99
Cc1ccc(S(=O)(=O)N2CCN(Cc3ccccc3)CC2)c(C)c1N(C)S(=O)(=O)c1ccccc1 | 5.81
O=C(C1CC1)N1CCCN(C(=O)C2CC2)CC1 | 16.3
Cc1cc(C)n2nc(SCC(=O)c3cc(C)n(-c4cc(C)on4)c3C)nc2n1 | -67.5
O=Cc1cn(CC(O)CN2CCCCC2)c2ccccc12 (stereo not drawn) | 27.3
COCC(=O)OCC(=O)N1N=C(c2ccc(Cl)cc2)CC1c1ccco1 (stereo not drawn) | -28.1
COc1ccc(S(=O)(=O)N2CCC(C(=O)N3CCN(C)CC3)CC2)cc1OC | 17.3
O=c1cc(CN2CCN(Cc3ccccc3)CC2)c2cc(O)ccc2o1 | -68.2

Structure (SMILES) | hERG current change (%, negative = inhibition) at 10uM [%]
CCN(CC)CCNc1ncnc2c1sc1nc(N3CCOCC3)c3c(c12)CC(C)(C)SC3 | -71.1
O=C(NCCc1ccccc1)C1CCN(S(=O)(=O)N2CCCCC2)CC1 | 2.19
Cc1nnc(-c2ccccc2)nc1N1CCOCC1 | -10.2
Cc1ccc(S(=O)(=O)N2CCN(C(=O)COC(=O)c3ccc(Br)o3)CC2)c(C)c1 | -10.3
CCOC(=O)CSc1nc2sc3c(c2c(=O)n1-c1ccc(OCC)cc1)CCN(C)C3 | -53.9
Cc1cccn2c(=O)c3cc(C(=O)NCC4CCCO4)c(=N)n(C4CCCC4)c3nc12 (stereo not drawn) | -74.8
Cl.Clc1ccccc1C(c1nnnn1Cc1ccco1)N1CCN(Cc2ccco2)CC1 (stereo not drawn) | -27.6
CCOC(=O)c1c(C)oc2cc(Cl)c(O)c(CN(C)C)c12 | -6.79
Cc1cc(C)n2cc(CSc3nncn3C)nc2n1 | 17.2
Cc1c(NC(=O)CN2C(=O)c3cccc4cccc2c34)c(=O)n(-c2ccccc2)n1C | 4.55
Cc1ncc(CO)c2cc(C(N)=O)c(=Nc3ccccc3)oc12 | -27.7
OCC1(Cc2ccc(F)cc2F)CCCN(CCCc2ccccc2)C1 (stereo not drawn) | -82.9
COc1ccc(OC)c(NC(=O)c2c3c(nc4ccccc24)CCC3)c1 | -21.8
Cc1ccc(N2CC(C(=O)N3CCC(C(=O)Nc4ccc(Br)cc4)CC3)CC2=O)cc1 (stereo not drawn) | -64.2
O=C(c1ccc(-n2cnnn2)cc1)N1CCOCC1 | -1.64
Cc1ccc(S(=O)(=O)NCC(=O)OCc2cc(=O)oc3c(C)c(C)ccc23)cc1C | -16.7
CCOC(=O)/C(C#N)=C/c1cn(CCC(=O)O)nc1-c1ccc(F)cc1 | 4.24
CC(C)(C)c1cc(NC(=O)c2ccc(OC3CCCC3)cc2)no1 | 14.2
COc1ccc2sc(N(CCCN(C)C)C(=O)c3ccc(S(=O)(=O)N4CCCc5ccccc54)cc3)nc2c1.Cl | -14.4
O=C(NC(=S)NCCO)c1sc2ccccc2c1Cl | -0.142
CC(=O)N1CCc2cc(S(=O)(=O)NC(CC(C)C)C(=O)N3CCc4ccccc4C3)ccc21 (stereo not drawn) | -26.8
